Results filed as inconclusive are left out. A call without a number means that no potency is given here. Calls of active or inactive are those of the source. Unless noted, the call rests on the fitted dose curve; in most records, active means well fitted curve in the direction sought with a large enough effect; inconclusive means small, poorly fitted or top-dose-only effect, or another doubt; inactive means no such curve, though single readings can be large; an effect the other way counts as inactive or inconclusive.
Columns and labels:
[1] = molecular target: ATPase family AAA domain-containing protein 5 (Homo sapiens) (UniProt Q96QE3); assay: Validation screen for small molecules that inhibit ELG1-dependent DNA repair in human embryonic kidney (HEK293T) cells expressing luciferase-tagged ELG1 (AID 493107);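 further: cells co-treated with the DNA-damaging agent 5-fluorouridine alongside compound; series mostly up to about 46 µM; inhibitors lower the ELG1-luciferase luminescence signal; nearly all actives have a fitted effect of over 70% in size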
Procedure, shortened: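 Compounds reducing 5-fluorouridine-driven ELG1-luciferase signal in HEK293T cells were scored; exposure lasted 16 hr at 37 °C with luminescence detected via ONE-Glo.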

[2] = molecular target: Thyrotropin-releasing hormone receptor (Homo sapiens) (UniProt P34981); assay: qHTS for Small Molecule Agonists and Allosteric Enhancers of Human TRH Receptor: Validation Screen for Agonists (AID 493127;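 active means calcium activation more than 3 SD above the typical response in the agonist read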;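 further: intracellular calcium rise by fluo-8 fluorescence before TRH EC20 addition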); settings: TRH receptor agonist cell assay; at 2 µM; stronger effect = higher value
Procedure, shortened: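 Kinetic fluorescence assay of agonist-induced calcium release: overnight-plated TRHR cells, room-temperature fluo-8 loading, baseline then compound addition with per-second reads.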

[3] = Nrf2 qHTS screen for inhibitors: Validation (AID 493153; active means well fitted inhibition curve with a large enough effect in the main read-out, with a control signal flat, not every such curve was filed as active); settings: Potency: luciferase luminescence; viability change: measured here: cytotoxicity max response
Procedure, shortened: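 In this counterscreened reporter format, each well gives two signals: CellTiter-Fluor fluorescence for cytotoxicity and ARE-luciferase luminescence for Nrf2 function. A549 ARE_Fluc cells in 5% FBS OPTI-MEM were exposed to compound titrations for 18-24 h.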

[4] = qHTS for Inhibitors of Cell Surface uPA Generation: Validation Assay (AID 493164);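 further: RAW 264.7 macrophage cells exposed to compound for 18 h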
Procedure, shortened: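 Compounds are titrated over seven points (2.45 nM–38.3 uM final) onto pre-plated RAW 264.7 cells and incubated for 18 h. Retained intracellular ATP, measured with ATP-Lite, indicates blocked lethal factor entry.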

[5] = molecular target: Galactokinase (Homo sapiens) (UniProt P51570); assay: qHTS Validation Assay for Inhibitors of Human Galactokinase (GALK) (AID 493189)
Procedure, shortened: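 Compounds were pin-transferred into ATP buffer, then GALK-galactose mix was added (final 5 nM enzyme, 100 uM galactose, 35 uM ATP). After 1 h at room temperature, remaining ATP was measured luminescently.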

[6] = Validation screen for small molecules that induce DNA re-replication in SW480 colon adenocarcinoma cells (AID 504364)
Procedure, shortened: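 Hoechst-stained SW480 nuclei, imaged at 405 nm excitation after 48 hr compound exposure, were counted for elevated DNA content as the re-replication signal.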

[7] = molecular target: Peptidyl-prolyl cis-trans isomerase NIMA-interacting 1 (Homo sapiens) (UniProt Q13526); assay: qHTS Validation Assay to Find Inhibitors of Pin1 (AID 504536; active means well fitted inhibition curve with a large enough effect in the polarisation, with a control signal flat, not every such curve was filed as active; the % refers to the polarisation)
Procedure, shortened: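 Fluorescence polarization competition: compounds (titration) displace HiFluor-488-labeled Pin1-1b peptide from Pin1 (0.3 uM final) in pH 7.5 HEPES buffer with DTT, 10 min at room temperature; %Activity normalized to no-enzyme wells, curves fitted.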

[8] = molecular target: Phosphoglycerate kinase, glycosomal (Trypanosoma brucei brucei) (UniProt P07378); assay: qHTS Validation Assay to Find Inhibitors of Phosphoglycerate Kinase (AID 504547)
Procedure, shortened: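 Luminescence end-point (Kinase-Glo Plus, 10 min) after a 60 min room-temperature coupled reaction. GAPDH at 100nM final supplies 1,3-BPG to PGK. Buffer: 100mM TEA pH 7.6, 5mM MgCl2, 0.01% Tween-20. Wells lacking PGK served as controls.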

[9] = molecular target: phosphoglycerate mutase (Leishmania major) (UniProt Q4Q090); assay: qHTS Validation Assay to Find Inhibitors of Phosphoglycerate Mutase (AID 504548);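 further: end-point luminescence from Kinase-GloPlus after the PGAM reaction; series mostly up to about 58 µM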
Procedure, shortened: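 L. major PGAM (1.25nM final) was added to substrate buffer and pinned compound, incubated 45 minutes at room temperature, then Kinase-GloPlus added; luminescence read after 10 minutes. Buffer: 100 mM TEA pH 7.6, 5 mM MgCl2, 0.01% Tween-20.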

[10] = molecular target: Ubiquitin carboxyl-terminal hydrolase 1 (Homo sapiens) (UniProt O94782); assay: Inhibitors of USP1/UAF1: Pilot qHTS (AID 504865);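 further: rhodamine fluorescence freed from ubiquitin-rhodamine substrate followed over time; top concentration of the series differs between compounds; nearly all actives have a fitted effect of over 35% in size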
Procedure, shortened: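 Kinetic fluorescence assay: 1nM USP1/UAF1, 15 min compound preincubation, then 150nM Ub-Rho; 480/540 nm.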

Chain of Ubiquitin carboxyl-terminal hydrolase 1 (Homo sapiens) (O94782 whole entry, looked up): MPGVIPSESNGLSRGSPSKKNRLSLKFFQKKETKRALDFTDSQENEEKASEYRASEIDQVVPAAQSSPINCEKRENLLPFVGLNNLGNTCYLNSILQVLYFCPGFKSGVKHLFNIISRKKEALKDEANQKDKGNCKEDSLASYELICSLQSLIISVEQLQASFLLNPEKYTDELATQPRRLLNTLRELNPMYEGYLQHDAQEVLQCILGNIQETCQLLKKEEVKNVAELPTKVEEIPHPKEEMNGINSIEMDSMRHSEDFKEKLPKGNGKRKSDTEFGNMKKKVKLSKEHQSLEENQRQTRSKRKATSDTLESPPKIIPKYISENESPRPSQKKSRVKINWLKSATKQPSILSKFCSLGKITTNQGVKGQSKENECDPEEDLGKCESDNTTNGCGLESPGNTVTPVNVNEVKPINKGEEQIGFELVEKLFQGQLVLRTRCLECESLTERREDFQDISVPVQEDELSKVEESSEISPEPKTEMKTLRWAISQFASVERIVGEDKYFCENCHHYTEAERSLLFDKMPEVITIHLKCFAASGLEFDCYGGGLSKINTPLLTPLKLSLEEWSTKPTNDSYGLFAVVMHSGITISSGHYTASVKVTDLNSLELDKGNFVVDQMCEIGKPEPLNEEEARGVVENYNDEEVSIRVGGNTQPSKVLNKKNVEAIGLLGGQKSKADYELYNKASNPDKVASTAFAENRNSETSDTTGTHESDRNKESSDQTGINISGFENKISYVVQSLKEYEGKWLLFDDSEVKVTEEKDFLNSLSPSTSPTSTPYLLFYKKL
Chain of Thyrotropin-releasing hormone receptor (Homo sapiens) (P34981 whole entry, looked up): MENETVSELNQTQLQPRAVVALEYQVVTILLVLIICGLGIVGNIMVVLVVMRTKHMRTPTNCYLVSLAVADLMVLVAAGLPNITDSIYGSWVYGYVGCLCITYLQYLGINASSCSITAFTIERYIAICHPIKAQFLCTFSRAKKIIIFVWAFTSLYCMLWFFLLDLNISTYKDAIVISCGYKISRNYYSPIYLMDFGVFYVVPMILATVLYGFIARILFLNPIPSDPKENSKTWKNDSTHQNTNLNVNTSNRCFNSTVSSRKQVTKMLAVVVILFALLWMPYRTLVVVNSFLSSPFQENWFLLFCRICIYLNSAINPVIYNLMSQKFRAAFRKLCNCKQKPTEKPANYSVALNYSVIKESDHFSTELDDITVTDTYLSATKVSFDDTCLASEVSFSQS
Chain of ATPase family AAA domain-containing protein 5 (Homo sapiens) (Q96QE3 whole entry, looked up, the tested form may be a part): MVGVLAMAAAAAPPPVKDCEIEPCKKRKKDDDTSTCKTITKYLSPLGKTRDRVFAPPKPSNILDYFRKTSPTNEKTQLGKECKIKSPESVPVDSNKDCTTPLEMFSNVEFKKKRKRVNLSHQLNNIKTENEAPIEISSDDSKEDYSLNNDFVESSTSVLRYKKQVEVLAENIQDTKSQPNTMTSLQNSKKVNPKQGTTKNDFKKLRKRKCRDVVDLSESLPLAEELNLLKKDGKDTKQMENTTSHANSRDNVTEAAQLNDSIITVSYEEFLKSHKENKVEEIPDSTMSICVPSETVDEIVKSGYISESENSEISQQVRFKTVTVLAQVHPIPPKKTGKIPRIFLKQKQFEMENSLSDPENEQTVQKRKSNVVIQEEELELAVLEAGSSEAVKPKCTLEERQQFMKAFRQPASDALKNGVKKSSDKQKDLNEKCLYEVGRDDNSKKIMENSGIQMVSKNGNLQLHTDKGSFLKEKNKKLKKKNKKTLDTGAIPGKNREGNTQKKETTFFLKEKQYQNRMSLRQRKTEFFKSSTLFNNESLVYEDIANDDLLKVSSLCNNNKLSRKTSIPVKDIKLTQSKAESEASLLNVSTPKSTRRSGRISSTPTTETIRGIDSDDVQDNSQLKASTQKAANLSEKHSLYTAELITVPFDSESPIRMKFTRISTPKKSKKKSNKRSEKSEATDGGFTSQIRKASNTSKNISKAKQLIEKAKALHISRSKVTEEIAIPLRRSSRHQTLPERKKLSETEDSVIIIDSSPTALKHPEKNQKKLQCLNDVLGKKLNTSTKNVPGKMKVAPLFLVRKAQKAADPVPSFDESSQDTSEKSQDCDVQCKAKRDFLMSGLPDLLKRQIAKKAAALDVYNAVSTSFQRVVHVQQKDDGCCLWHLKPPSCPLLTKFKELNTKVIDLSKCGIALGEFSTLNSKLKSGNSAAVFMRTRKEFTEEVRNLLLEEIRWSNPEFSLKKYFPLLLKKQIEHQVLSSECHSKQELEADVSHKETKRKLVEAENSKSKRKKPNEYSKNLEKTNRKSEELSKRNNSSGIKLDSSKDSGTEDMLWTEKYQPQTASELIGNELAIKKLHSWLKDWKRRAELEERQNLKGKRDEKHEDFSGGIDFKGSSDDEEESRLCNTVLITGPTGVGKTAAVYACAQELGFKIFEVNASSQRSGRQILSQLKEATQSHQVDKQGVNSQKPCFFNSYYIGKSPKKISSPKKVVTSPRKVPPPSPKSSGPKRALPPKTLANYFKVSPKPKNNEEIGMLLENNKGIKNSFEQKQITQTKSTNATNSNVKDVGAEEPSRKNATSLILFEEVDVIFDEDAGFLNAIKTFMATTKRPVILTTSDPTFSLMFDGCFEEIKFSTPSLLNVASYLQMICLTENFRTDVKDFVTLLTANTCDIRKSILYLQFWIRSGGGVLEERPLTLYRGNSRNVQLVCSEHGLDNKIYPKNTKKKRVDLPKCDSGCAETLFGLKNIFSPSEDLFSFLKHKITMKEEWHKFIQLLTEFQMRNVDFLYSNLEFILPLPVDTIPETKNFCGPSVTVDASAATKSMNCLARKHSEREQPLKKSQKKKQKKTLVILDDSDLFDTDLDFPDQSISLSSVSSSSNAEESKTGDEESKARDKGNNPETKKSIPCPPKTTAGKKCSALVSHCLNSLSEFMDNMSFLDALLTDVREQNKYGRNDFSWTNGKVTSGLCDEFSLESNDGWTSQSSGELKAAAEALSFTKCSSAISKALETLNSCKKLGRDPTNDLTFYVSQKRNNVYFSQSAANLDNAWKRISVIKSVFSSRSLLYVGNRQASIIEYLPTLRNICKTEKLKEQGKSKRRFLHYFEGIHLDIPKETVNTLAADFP
Chain of Peptidyl-prolyl cis-trans isomerase NIMA-interacting 1 (Homo sapiens) (Q13526 whole entry, looked up): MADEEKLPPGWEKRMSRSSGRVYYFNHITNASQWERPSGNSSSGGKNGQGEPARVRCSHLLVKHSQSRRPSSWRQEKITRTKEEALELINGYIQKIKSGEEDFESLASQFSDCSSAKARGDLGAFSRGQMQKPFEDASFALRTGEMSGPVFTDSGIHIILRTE
Chain of Galactokinase (Homo sapiens) (P51570 whole entry, looked up): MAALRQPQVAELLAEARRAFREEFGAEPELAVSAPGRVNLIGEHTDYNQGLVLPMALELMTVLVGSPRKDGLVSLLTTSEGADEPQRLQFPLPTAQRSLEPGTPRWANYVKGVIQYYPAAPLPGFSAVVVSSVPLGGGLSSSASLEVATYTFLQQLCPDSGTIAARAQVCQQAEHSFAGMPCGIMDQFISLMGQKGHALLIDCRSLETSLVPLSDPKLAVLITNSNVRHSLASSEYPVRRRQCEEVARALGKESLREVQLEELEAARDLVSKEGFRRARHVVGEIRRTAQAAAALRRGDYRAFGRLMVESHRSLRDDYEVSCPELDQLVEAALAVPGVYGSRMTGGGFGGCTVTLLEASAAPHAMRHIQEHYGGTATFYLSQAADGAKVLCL
Chain of Phosphoglycerate kinase, glycosomal (Trypanosoma brucei brucei) (P07378 whole entry, looked up): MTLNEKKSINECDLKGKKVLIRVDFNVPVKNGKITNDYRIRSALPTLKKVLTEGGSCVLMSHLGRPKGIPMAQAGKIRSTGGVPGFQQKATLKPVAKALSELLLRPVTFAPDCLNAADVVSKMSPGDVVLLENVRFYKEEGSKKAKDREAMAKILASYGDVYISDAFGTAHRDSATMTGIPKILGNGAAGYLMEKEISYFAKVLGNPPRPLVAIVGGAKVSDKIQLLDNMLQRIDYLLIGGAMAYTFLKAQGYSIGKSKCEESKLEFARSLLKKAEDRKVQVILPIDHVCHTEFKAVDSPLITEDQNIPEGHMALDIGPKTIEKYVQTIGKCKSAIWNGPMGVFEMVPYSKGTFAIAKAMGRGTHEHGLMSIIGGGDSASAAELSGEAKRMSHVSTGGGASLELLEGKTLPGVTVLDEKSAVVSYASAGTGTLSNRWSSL
Chain of phosphoglycerate mutase (Leishmania major) (Q4Q090 1-553): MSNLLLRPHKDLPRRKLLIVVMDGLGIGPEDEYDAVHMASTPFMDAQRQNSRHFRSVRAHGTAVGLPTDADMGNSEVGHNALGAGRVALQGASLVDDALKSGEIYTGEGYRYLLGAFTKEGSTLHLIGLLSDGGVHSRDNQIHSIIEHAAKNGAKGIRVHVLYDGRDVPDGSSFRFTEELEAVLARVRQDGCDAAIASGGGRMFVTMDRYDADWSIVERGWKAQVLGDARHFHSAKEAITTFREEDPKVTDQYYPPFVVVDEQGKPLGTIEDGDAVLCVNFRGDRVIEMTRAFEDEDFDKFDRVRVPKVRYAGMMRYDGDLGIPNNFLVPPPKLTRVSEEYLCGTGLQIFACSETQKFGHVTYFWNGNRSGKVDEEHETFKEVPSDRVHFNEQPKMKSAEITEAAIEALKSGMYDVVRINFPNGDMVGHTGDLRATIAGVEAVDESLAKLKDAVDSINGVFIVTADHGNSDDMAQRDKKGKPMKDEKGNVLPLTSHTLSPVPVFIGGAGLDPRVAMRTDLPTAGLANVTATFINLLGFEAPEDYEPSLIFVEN

| SMILES | Potency [1] | activation [2] | Potency [3] | viability change [3] [%] | outcome [4] | outcome [5] | outcome [6] | outcome [7] | outcome [8] | outcome [9] | Potency [10] |
| --- | --- | --- | --- | --- | --- | --- | --- | --- | --- | --- | --- |
| O=C1CCC(N2C(=O)c3ccccc3C2=O)C(=O)N1 (configuration not stated) | inactive | 0.188% (inactive) | inactive | -1.75 | inactive | inactive | inactive | inactive | inactive | inactive |  |
| Cc1[nH]c(=O)c(C#N)cc1-c1ccncc1 | inactive | 0.562% (inactive) | inactive | -4.04 | inactive | inactive | inactive | inactive | inactive | inactive | inactive |
| c1ccc([C@H]2CN3CCSC3=N2)cc1 | inactive | 0.875% (inactive) | inactive | -0.324 | inactive | inactive | inactive | inactive | inactive | inactive | inactive |
| NS(=O)(=O)c1cc2c(cc1Cl)NC=NS2(=O)=O | inactive | 1.12% (inactive) | inactive | -3.76 | inactive | inactive | inactive | inactive | inactive | inactive |  |
| Clc1cccc(Cl)c1NC1=NCCN1 | inactive |  | inactive | 0.846 | inactive | inactive | inactive | inactive | inactive | inactive |  |
| C1COC(NC(C2CC2)C2CC2)=N1 | inactive | -0.312% (inactive) | inactive | -3.72 | inactive | inactive | inactive | inactive | inactive | inactive |  |
| Oc1ccc(C2CNCCc3c2cc(O)c(O)c3Cl)cc1 (configuration not stated) | inactive |  | inactive | 0.62 | inactive | inactive | inactive | inactive | inactive | inactive |  |
| OC(CN1CCC(Cc2ccc(F)cc2)CC1)c1ccc(Cl)cc1 (configuration not stated) | inactive | -3.12% (inactive) | inactive | -17.6 | inactive | inactive | inactive | inactive | inactive |  | inactive |
| O=NN(CCCl)C(=O)NCCCl | inactive | 0.438% (inactive) | inactive | -0.612 | inactive | inactive | inactive | inactive | inactive | inactive |  |
| O=c1[nH]cnc2[nH]ncc12 | inactive |  | inactive | 5.19 | inactive | inactive | inactive | inactive | inactive | inactive |  |
| NC(N)=NC(=O)c1nc(Cl)c(N)nc1N | inactive | 0.812% (inactive) | inactive | -5.66 | inactive | inactive | inactive | inactive | inactive | inactive |  |
| NCCCC(N)(C(=O)O)C(F)F (configuration not stated) | inactive | 0.938% (inactive) |  |  | inactive | inactive | inactive | inactive | inactive | inactive |  |

— PubChem BioAssay (NCATS)
